For 18 molecules, Percent Effect results are on record in ChEMBL document CHEMBL3988442, “University of Dundee, Small-Polar-MMV Screening Library” (2021).

The assay concerns the target T1, Arginase-2, mitochondrial (Homo sapiens) (UniProt P78540).
T1 sequence (whole entry): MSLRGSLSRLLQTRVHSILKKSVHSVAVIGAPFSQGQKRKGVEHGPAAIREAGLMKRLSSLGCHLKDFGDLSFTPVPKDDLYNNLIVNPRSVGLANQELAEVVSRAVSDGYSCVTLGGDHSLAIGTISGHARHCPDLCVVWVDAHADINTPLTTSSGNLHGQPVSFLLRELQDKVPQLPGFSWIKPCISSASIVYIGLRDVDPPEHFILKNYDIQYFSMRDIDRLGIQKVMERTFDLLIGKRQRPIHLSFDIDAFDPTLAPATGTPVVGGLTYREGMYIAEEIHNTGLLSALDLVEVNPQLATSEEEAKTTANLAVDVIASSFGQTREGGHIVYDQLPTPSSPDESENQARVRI
Description: in vitro enzyme assay to detect the production of urea directly proportional to the activity of Arginase II. It counts as functional. Also on record: scale not given: in the data most compounds retested in dose-response had high values. The settings on record: 30 µM.
Take `O=C(c1coc(CN2CCN(c3ccccc3F)CC2)n1)N1CCCC1`: the Percent Effect worked out at 3.78%. In the case of `CC(C)CNC(=O)c1cc(Br)c2c(c1)OCCO2` it was 3.78%; in that of `Cc1ccc([C@@H]2CN(S(=O)(=O)Cc3ccccc3)C[C@H]2N(C)C)cc1`, 1.62%; in that of `O=C(NCc1ccccn1)[C@]12COC[C@H]1CN(Cc1cccnc1)C2`, -5.95%. With `CNC(=O)[C@H]1C[C@@H]2CN(C(=O)c3ccccn3)C[C@@H]2N1S(C)(=O)=O`, the Percent Effect was 8.11%.

As to `CC(=O)N1CCN(C(=O)Cn2ccc3c(Cl)cccc32)CC1`, the Percent Effect came to 2.7%. The figure for `COCCCC1CCCN(C(=O)CCc2csc(N)n2)C1` (stereo not drawn) is 3.78%; for `COc1ccc(C(=O)N2C[C@@H](C(=O)O)[C@H](c3ccccc3)C2)c(C)c1` it is -7.03%. The figure for `CN(CC(=O)N1CCCC1c1noc(C2CC2)n1)C1CC1` (stereo not drawn) is 5.95%; for `CNC(=O)[C@@H]1CCO[C@@H]2CCN(CCc3ccccc3)C[C@H]21` it is 8.11%; for `CN1[C@H]2CC[C@@H]1CN(C(=O)CCc1csc(N)n1)CC2` it is 3.78%. In the case of `Cc1ccc([C@@H]2CN(S(=O)(=O)c3cc(C)ccc3F)C[C@H]2N(C)C)cc1` it was 2.7%; in that of `CN(C)c1ccc(NC(=O)C2CN(Cc3ccccc3)CCO2)cn1` (stereo not drawn), 10.3%; in that of `CNC(=O)[C@H]1C[C@@H]2CN(C(=O)c3ccncc3)C[C@@H]2N1S(C)(=O)=O`, 4.87%. With `Cc1cc(C)n(C2CN(Cc3noc(C4CC4)n3)C2)n1`, the Percent Effect worked out at 8.11%. The figure for `CC(C)[C@H](NC(=O)Cn1nc2c(cc1=O)CCCC2)C(=O)O` is 13.5%; for `CCOCCNC(=O)c1cc(Br)c2c(c1)OCCO2` it is 9.19%; for `COc1ccc(C(=O)N(CCC#N)Cc2ccccn2)cc1` it is 1.62%.
